Source: PubChem BioAssay AID1159580 (chemical genetic matrix, 2015)
Values joined by “and” are separate entries in the source; they are usually repeats but may differ in a detail not shown here. Equal values may be shown once. Screen size: about 5,500 compounds; about 2,000 (36%) were called active. Not shown: some 18% with an inconclusive outcome. Cut-off read from the data, not from the text of the source: active = normalized growth mostly below about 0.91 (no sharp cut-off); inconclusive = no clear call, values can overlap the other calls; inactive = mostly above about 0.92. The list shows a part of the results.

Assay: chemical genetic growth profiling, strain panel (AID 1159580);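 note: tested at 20 µM; growth read once vehicle control cultures reached saturation at 30 °C; 1 = growth at the plate median or of vehicle wells; lower values mean less growth of the strain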
Conditions: growth OD

Measured: normalized growth

C=CCc1ccccc1OCC(O)CNC(C)C (stereo unspecified)
inactive: S. cerevisiae deletion strains, locus YJR066W, strain TOR1, stronger effect = lower value 0.924 | S. cerevisiae deletion strains, locus YJR075W, strain HOC1, stronger effect = lower value 1.01 and 1 | S. cerevisiae deletion strains, locus YKL009W, strain mrt4, stronger effect = lower value 1 | S. cerevisiae deletion strains, locus YKL068W, stronger effect = lower value 1.01 | S. cerevisiae deletion strains, locus YKL085W, strain MDH1 (second series), stronger effect = lower value 1.01 | S. cerevisiae deletion strains, locus YKL085W, strain MDH1, stronger effect = lower value 1.01 | S. cerevisiae deletion strains, locus YKL160W, strain elf1, stronger effect = lower value 1 | S. cerevisiae deletion strains, locus YKL190W, strain CNB1, stronger effect = lower value 1 | S. cerevisiae deletion strains, locus YKR001C, strain vps1, stronger effect = lower value 1.03 | S. cerevisiae deletion strains, locus YKR026C, strain gcn3, stronger effect = lower value 0.988 | S. cerevisiae deletion strains, locus YKR091W, strain srl3, stronger effect = lower value 0.997 | S. cerevisiae deletion strains, locus YLL001W, strain dnm1, stronger effect = lower value 1.01 | S. cerevisiae deletion strains, locus YLL026W, stronger effect = lower value 0.991 | S. cerevisiae deletion strains, locus YLL041C, strain sdh2, stronger effect = lower value 0.992 | S. cerevisiae deletion strains, locus YLR027C, strain aat2, stronger effect = lower value 0.99 | S. cerevisiae deletion strains, locus YLR039C, strain RIC1, stronger effect = lower value 1.06 | S. cerevisiae deletion strains, locus YLR058C, strain SHM2, stronger effect = lower value 1.01 | S. cerevisiae deletion strains, locus YLR102C, strain apc9, stronger effect = lower value 1.01 | S. cerevisiae deletion strains, locus YLR113W, strain HOG1, stronger effect = lower value 0.983 | S. cerevisiae deletion strains, locus YLR221C, strain rsa3, stronger effect = lower value 0.992 | S. cerevisiae deletion strains, locus YLR258W, strain gsy2, stronger effect = lower value 0.99 | S. cerevisiae deletion strains, locus YLR262C, strain YPT6 (second series), stronger effect = lower value 1.02 | S. cerevisiae deletion strains, locus YLR262C, strain YPT6, stronger effect = lower value 1.06 | S. cerevisiae deletion strains, locus YLR268W, strain sec22, stronger effect = lower value 1.03 | S. cerevisiae deletion strains, locus YLR320W, strain mms22, stronger effect = lower value 0.994 | S. cerevisiae deletion strains, locus YLR330W, strain CHS5, stronger effect = lower value 0.988 | S. cerevisiae deletion strains, locus YLR342W, strain FKS1 (second series), stronger effect = lower value 0.974 | S. cerevisiae deletion strains, locus YLR342W, strain FKS1, stronger effect = lower value 0.995 | S. cerevisiae deletion strains, locus YLR357W, strain rsc2, stronger effect = lower value 0.967 | S. cerevisiae deletion strains, locus YLR370C, strain arc18, stronger effect = lower value 1.01 | S. cerevisiae deletion strains, locus YLR371W, strain rom2, stronger effect = lower value 1.01 | S. cerevisiae deletion strains, locus YLR384C, strain iki3, stronger effect = lower value 0.997 | S. cerevisiae deletion strains, locus YLR418C, strain cdc73, stronger effect = lower value 1.04 | S. cerevisiae deletion strains, locus YML016C, strain PPZ1, stronger effect = lower value 1 | S. cerevisiae deletion strains, locus YML032C, strain rad52, stronger effect = lower value 1.01 | S. cerevisiae deletion strains, locus YML120C, strain ndi1, stronger effect = lower value 0.994 | S. cerevisiae deletion strains, locus YML124C, strain tub3, stronger effect = lower value 1.01 | S. cerevisiae deletion strains, locus YMR058W, strain fet3, stronger effect = lower value 1 | S. cerevisiae deletion strains, locus YMR078C, strain ctf18, stronger effect = lower value 1.01 | S. cerevisiae deletion strains, locus YMR125W, strain sto1, stronger effect = lower value 0.993 | S. cerevisiae deletion strains, locus YMR129W, stronger effect = lower value 1 | S. cerevisiae deletion strains, locus YMR205C, strain PFK2, stronger effect = lower value 0.98 | S. cerevisiae deletion strains, locus YMR223W, strain ubp8, stronger effect = lower value 1 | S. cerevisiae deletion strains, locus YMR231W, strain pep5, stronger effect = lower value 0.995 | S. cerevisiae deletion strains, locus YMR263W, strain SAP30, stronger effect = lower value 1.01 | S. cerevisiae deletion strains, locus YMR307W, strain GAS1, stronger effect = lower value 1.02 | S. cerevisiae deletion strains, locus YNL067W, strain RPL9B, stronger effect = lower value 1.01 | S. cerevisiae deletion strains, locus YNL071W, strain lat1, stronger effect = lower value 1 | S. cerevisiae deletion strains, locus YNL128W, strain TEP1, stronger effect = lower value 1.01 and 0.998 | S. cerevisiae deletion strains, locus YNL153C, strain GIM3, stronger effect = lower value 1 | S. cerevisiae deletion strains, locus YNL175C, strain NOP13, stronger effect = lower value 0.973 | S. cerevisiae deletion strains, locus YNL183C, strain NPR1, stronger effect = lower value 0.924 | S. cerevisiae deletion strains, locus YNL209W, strain ssb2, stronger effect = lower value 1.01 | S. cerevisiae deletion strains, locus YNL224C, strain SQS1, stronger effect = lower value 0.972 | S. cerevisiae deletion strains, locus YNL233W, strain BNI4, stronger effect = lower value 0.982 | S. cerevisiae deletion strains, locus YNL248C, strain rpa49, stronger effect = lower value 1.01 | S. cerevisiae deletion strains, locus YNL250W, strain rad50, stronger effect = lower value 1.01 | S. cerevisiae deletion strains, locus YNL271C, strain bni1, stronger effect = lower value 1.01 | S. cerevisiae deletion strains, locus YNL298W, strain CLA4, stronger effect = lower value 1.02 | S. cerevisiae deletion strains, locus YNL307C, strain MCK1, stronger effect = lower value 1.03 | S. cerevisiae deletion strains, locus YNL322C, strain KRE1 (second series), stronger effect = lower value 0.991 | S. cerevisiae deletion strains, locus YNL322C, strain KRE1, stronger effect = lower value 1 | S. cerevisiae deletion strains, locus YNR049C, strain mso1, stronger effect = lower value 0.988 | S. cerevisiae deletion strains, locus YNR052C, strain pop2, stronger effect = lower value 1.01 | S. cerevisiae deletion strains, locus YOL006C, strain TOP1, stronger effect = lower value 1.05 | S. cerevisiae deletion strains, locus YOL012C, strain htz1 0.911 | S. cerevisiae deletion strains, locus YOL147C, strain pex11, stronger effect = lower value 1.01 | S. cerevisiae deletion strains, locus YOR001W, strain rrp6, stronger effect = lower value 0.997 | S. cerevisiae deletion strains, locus YOR061W, strain CKA2, stronger effect = lower value 1.01 | S. cerevisiae deletion strains, locus YOR069W, strain VPS5, stronger effect = lower value 1.01 | S. cerevisiae deletion strains, locus YOR070C, strain gyp1, stronger effect = lower value 0.997 | S. cerevisiae deletion strains, locus YOR080W, strain dia2, stronger effect = lower value 0.993 | S. cerevisiae deletion strains, locus YOR083W, strain WHI5 (second series), stronger effect = lower value 0.978 | S. cerevisiae deletion strains, locus YOR083W, strain WHI5, stronger effect = lower value 1.01 | S. cerevisiae deletion strains, locus YOR106W, strain vam3, stronger effect = lower value 1.05 | S. cerevisiae deletion strains, locus YOR136W, strain idh2, stronger effect = lower value 1 | S. cerevisiae deletion strains, locus YOR144C, strain elg1, stronger effect = lower value 1 | S. cerevisiae deletion strains, locus YOR184W, strain ser1, stronger effect = lower value 1.03 | S. cerevisiae deletion strains, locus YOR231W, strain MKK1, stronger effect = lower value 0.983 | S. cerevisiae deletion strains, locus YOR265W, strain rbl2, stronger effect = lower value 1 | S. cerevisiae deletion strains, locus YOR270C, strain vph1, stronger effect = lower value 1.07 | S. cerevisiae deletion strains, locus YOR290C, strain snf2, stronger effect = lower value 0.923 | S. cerevisiae deletion strains, locus YOR316C, strain cot1, stronger effect = lower value 1.01 | S. cerevisiae deletion strains, locus YPL051W, strain arl3, stronger effect = lower value 1.01 | S. cerevisiae deletion strains, locus YPL055C, strain LGE1, stronger effect = lower value 1 | S. cerevisiae deletion strains, locus YPL078C, strain atp4, stronger effect = lower value 1.01 | S. cerevisiae deletion strains, locus YPL106C, strain sse1, stronger effect = lower value 0.987 | S. cerevisiae deletion strains, locus YPL240C, strain hsp82, stronger effect = lower value 1.01 | S. cerevisiae deletion strains, locus YPL241C, strain CIN2, stronger effect = lower value 0.997 | S. cerevisiae deletion strains, locus YPL256C, strain CLN2, stronger effect = lower value 0.981 | S. cerevisiae deletion strains, locus YPR119W, strain clb2, stronger effect = lower value 1.01 | S. cerevisiae deletion strains, locus YPR141C, strain kar3, stronger effect = lower value 1.02 | S. cerevisiae deletion strains, locus YPR163C, strain tif3, stronger effect = lower value 1.01 | S. cerevisiae deletion strains, locus YPR167C, strain met16, stronger effect = lower value 1.01 | S. cerevisiae deletion strains, strain wtn01, stronger effect = lower value 1.01 | S. cerevisiae strains, strain wild type, stronger effect = lower value 1
